A selection: hits, their analogues and other compounds. The true share with any hit is near 9.8%.
HTT cytoprotect: qHTS Multiplex Assay to Identify Dual Action Probes in a Cell Model of Huntington: Cytoprotection (ATP). PC12 HTT-Q103 induced, cytoprotection, ATP luminescence, 40 h. Potency, µM (highest dose often 56.4 µM), inactives show cytoprotection (ATP increase), hits mostly activators. actives 0.14% (n = 230,000). AID 1471, 2008; also: potency is read from the fitted curve at half-maximal effect; % of control where 0% means no effect; nearly all actives have a fitted effect of over 45% in size
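Huntington model: PC12 line, ecdysone-inducible HTTQ103 exon1–GFP, tebufenozide 100 nM. Test articles in a dose series. Endpoint luminescence from cellular ATP.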
HTT aggregate: qHTS Multiplex Assay to Identify Dual Action Probes in a Cell Model of Huntington: Aggregate Formation (GFP); AID 1688, 2009; PC12 HttQ103-GFP aggregates, Acumen cytometry, 40 h; Potency, µM (series often up to 46.1 µM), for inactives: at the top dose activity change, negative = inhibition, actives largely listed as inhibitors; actives 1.1% (n = 220,000); also: potency is read from the fitted curve at half-maximal effect; % is scaled to controls: 0 for no effect and ±100 for the full control effect; nearly all actives have a fitted effect of over 60% in size
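Aggregate formation scored by laser-scanning cytometer (488 excitation, 500–530 emission) in lysed PC12 cells expressing Q103-GFP after 100 nM tebufenozide induction; library tested in dose series, with ATPLite reagent added in the multiplex.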
HPGD inh: qHTS Assay for Inhibitors of HPGD (15-Hydroxyprostaglandin Dehydrogenase); purified HPGD, NADH fluorescence kinetic, PGE2 substrate; Potency, µM, for inactives: at the highest dose activity change, negative = inhibition, most hits filed as inhibitors; actives 4.3% (n = 150,000); active = well fitted inhibition curve with a large enough effect, not every such curve was filed as active; inconclusive = small, poorly fitted or top-dose-only effect, or another doubt; inactive = no such curve, though single readings can be large or run the other way; also: potency is read from the fitted curve at half-maximal effect; % is scaled to controls: 0 for no effect and ±100 for the full control effect
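NADH formation kinetics: reaction with 30 uM PGE2 and 1 mM NAD+ (final), 20 nM enzyme, Tris-HCl pH 8 with Tween 20, after 15 min compound preincubation at room temperature. Fluorescence change, last versus first of five reads.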
KDM4E inh: qHTS Assay for Inhibitors of Human Jumonji Domain Containing 2E (JMJD2E). Lysine-specific demethylase 4E (Homo sapiens), B2RXH2. JMJD2E catalytic domain, FDH-coupled NADH fluorescence (FDH is formaldehyde dehydrogenase). Potency, µM (highest dose often 57.1 µM), for the others: at the highest dose activity change, negative = inhibition, most hits filed as inhibitors. actives 1.6% (n = 230,000). AID 2147, 2009; active = well fitted inhibition curve with a large enough effect, not every such curve was filed as active; inconclusive = small, poorly fitted or top-dose-only effect, or another doubt; inactive = no such curve, though single readings can be large or run the other way;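 also: potency is read from the fitted curve at half-maximal effect; 0% = wells with enzyme and -100% = buffer wells without enzyme; nearly all actives have a fitted effect of over 50% in size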
ALDH1A1 inh: qHTS Assay for Inhibitors of Aldehyde Dehydrogenase 1 (ALDH1A1). Aldehyde dehydrogenase 1A1 (Homo sapiens), P00352. Potency, µM (doses to about 75.3 µM), for inactives: top-dose activity, negative = inhibition, actives largely listed as inhibitors. Purified ALDH1A1, NADH fluorescence, propionaldehyde substrate. actives 7.3% (n = 220,000); active = well fitted inhibition curve with a large enough effect, not every such curve was filed as active; inconclusive = small, poorly fitted or top-dose-only effect, or another doubt; inactive = no such curve, though single readings can be large or run the other way;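 also: potency is read from the fitted curve at half-maximal effect; plate controls were no enzyme wells and a reference inhibitor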
CBFb-RUNX1 inh: qHTS Assay for Compounds Blocking the Interaction Between CBF-beta and RUNX1 for the Treatment of Acute Myeloid Leukemia; AlphaScreen CBFb-His/RUNX1-biotin binding, biochemical; Potency, µM (top dose mostly 59.8 µM), inactives show at the top dose activity, negative = inhibition, most hits filed as inhibitors; 230,000 tested, under 10 active; AID 1477, 2009; also: % of control where 0% means no effect
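CBF-beta (His) and RUNX1 (biotin), 30 nM each; 20 min preassociation; + compound, 15 min; + beads 50 ng each (Ni, streptavidin), 90 min; RT; AlphaScreen read.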
* marks the source's active call; other numbers are inactive results; u = inconclusive; x = not tested or not shown; [ ] = remark or other dose. Unless noted, calls follow the shape of the dose curve; as a rule, active = well fitted curve in the direction sought with a large enough effect; inconclusive = small, poorly fitted or top-dose-only effect, or another doubt; inactive = no such curve, though single readings can be large; an effect the other way counts as inactive or inconclusive.

SMILES	HTT cytoprotect	HTT aggregate	HPGD inh	KDM4E inh	ALDH1A1 inh	CBFb-RUNX1 inh
NS(=O)(=O)c1cc(C(=O)O)cc(N2CCCC2)c1Oc1ccccc1	-48%[17.1 µM]	-9%[20.6 µM]	u	u	u	15%[21.7 µM]
O=C(NCc1ccco1)C1(c2ccc(Br)cc2)CCCC1	-19%	4%	-16%	-4%	0.18µM*	-2%
O=C(O)c1ccccc1C(=O)Nc1ccccc1	11%[10 µM]	10%	-16%	-3%	u	-2%
O=C(NCCCCc1ccccc1)c1ccc(Br)o1	-13%[10 µM]	-27%	14µM*	5%	-2%	-2%
COc1ccc(CNC(=O)c2cnc(C)cn2)cc1	-1%	5%	25µM*	-4%	u	-3%
Cn1cc(Cl)c(C(=O)Nc2cnn(Cc3ccc(F)cc3)c2)n1	x	32%	-4%	-3%	-6%	9%
Cc1ccc(C(C2=C(O)CC(C)(C)CC2=O)C2C(=O)CC(C)(C)CC2=O)o1 (stereo not given)	7%	-4%	3.5µM*	2%	14µM*	1%
O=C1CC(N2CCN(c3cccc(C(F)(F)F)c3)CC2)C(=O)N1c1ccccc1F (stereo not given)	-7%	5%	-14%	-10%	20µM*	-7%
O=C(NC1CCCCCCC1)c1ccc2c(c1)OCO2	-5%[10 µM]	-14%	16µM*	-4%	-1%	11%
CCN(CC)c1ccc(NC(=S)Nc2ccc(F)cc2)cc1	-65%	u	x	8.9µM*	11µM*	u
Cc1sc2ccc3sccc3c2[n+]1C	1%[10 µM]	-1%[9.22 µM]	x	14µM*	-98%	2%
Cc1ccc(C(=O)NC(=S)Nc2ccc3c(c2)OCCO3)c(C)c1	-27%	-24%	-2%	-7%	u	-16%
COc1cccc(N2C(=O)C3CCCN3C2c2ccc(Cl)cc2)c1 (stereo not given)	-13%	-6%	-8%	6%	6%	0%
O=C(NC1CCS(=O)(=O)C1)c1sc2ccccc2c1Cl (stereo not given)	-60%	1%	x	1%	3%	9%
CCCNC(=O)c1cc(S(=O)(=O)N2CCc3ccccc32)ccc1F	-6%[10 µM]	-25%	-12%	-2%	-2%	1%
COc1ccc(C(C)=O)cc1COC(=O)c1ccc(S(=O)(=O)N(C)C)cc1	u	-6%	x	6%	7.1µM*	2%
Fc1ccc(C(c2nnnn2C2CCCC2)N2CCN(Cc3ccccc3)CC2)cc1 (stereo not given)	-9%	12%	x	0%	u	1%
COc1ccc(OC)c(-n2c(=S)[nH]c3cc(C(=O)N(C)Cc4ccccc4)ccc3c2=O)c1	-11%	-8%	x	-7%	u	-15%
O=C(NN=C1CCCC1)c1cccs1	8%[10 µM]	0%	u	-7%	34%	-17%
COCCCn1c(SCC(=O)Nc2sc3c(c2C#N)CCCC3)nnc1-c1ccncc1	15%[10 µM]	1%	u	-4%	20µM*	-4%
COc1ccc(CNC(=O)C2COc3ccccc3O2)c(OC)c1 (stereo not given)	-10%	16%	4.5µM*	11%	u	8%

Compound activity (PubChem)
